nsP2pro primary – Primary qHTS for inhibitors of NSP2Pro chikungunya virus (CHIKV); 31,000 compounds, 1.1% hits; FRET peptide cleavage, nsP2pro, fluorescence 1 h; Polyprotein P1234 (Chikungunya virus (strain S27-African prototype)), Q8JUX6; Potency, µM (doses to about 24.9 µM), actives largely listed as inhibitors; further: nearly all actives have a fitted effect of over 60% in size
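Enzyme 150 nM, substrate 2.5 uM (both final); Tris-HCl 10 mM pH 8.0 + 0.01% Tween 20; cpd up to 25 uM, 7 pts; 15 min preinc., 1 h RT; fluorescence ex 525/em 598.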
nsP2 cell sec – Secondary cell base assay for inhibitors of NSP2Pro Chikungunya virus (CHIKV); AID 1964100, 2024; 450 compounds, 10% hits; Potency, µM (top dose mostly 51.1 µM), hits mostly inhibitors; cell-based CHIKV nsP2 protease reporter assay; shares compounds with nsP2pro primary; further: nearly all actives have a fitted effect of over 70% in size
NSP2 full ctr – Selectivity profile for inhibitors of NSP2Pro chikungunya virus (CHIKV): Full length NSP2 enzyme counterscreen (CHIKV-NSP2) | shares compounds with nsP2pro primary | Potency, µM (titrated, usually from 50.7 µM), actives largely listed as inhibitors | 410 compounds, 39% hits | AID 1964101, 2024 | Full-length CHIKV NSP2 protease enzymatic counterscreen; further: nearly all actives have a fitted effect of over 65% in size
Furin counter – Selectivity profile for inhibitors of NSP2Pro chikungunya virus (CHIKV): Human furin counterscreen; shares compounds with nsP2pro primary; Recombinant human furin enzymatic counterscreen, fluorogenic substrate; Potency, µM (series often up to 50.6 µM), hits mostly inhibitors; 410 compounds, 6% hits; AID 1964102, 2024
nsP2 NS23 pep – Selectivity profile for inhibitors of NSP2Pro chikungunya virus (CHIKV): Endogenous NS2/3 peptide Counterscreen; shares compounds with nsP2pro primary; Purified CHIKV nsP2 protease, endogenous NS2/3 peptide cleavage; Potency, µM (series often up to 51 µM), hits mostly inhibitors; 410 compounds, 34% hits; further: nearly all actives have a fitted effect of over 55% in size
Papain counter – Selectivity profile for inhibitors of NSP2Pro chikungunya virus (CHIKV): Papain Counterscreen; shares compounds with nsP2pro primary; purified papain protease activity, enzymatic inhibition; Potency, µM (top dose mostly 51 µM), actives largely listed as inhibitors; 410 compounds, 5% hits
nsP2pro conf qHTS – Confirmatory qHTS for inhibitors of NSP2Pro chikungunya virus (CHIKV) | 410 compounds, 43% hits | AID 1964105, 2024 | Potency, µM (top dose mostly 25.5 µM), actives largely listed as inhibitors | shares compounds with nsP2pro primary | CHIKV nsP2 protease enzymatic activity, qHTS; further: nearly all actives have a fitted effect of over 75% in size
HCV NS3 counter – Selectivity profile for inhibitors of NSP2Pro chikungunya virus (CHIKV): NS34A-HCV Counterscreen; 410 compounds, 20% hits; HCV NS3/4A protease biochemical counterscreen; Potency, µM (doses to about 50.9 µM), usual class: inhibitors; shares compounds with nsP2pro primary; further: nearly all actives have a fitted effect of over 55% in size
Numbers stand for hits; ! = a repeat was not active. Shown is part of a subset that was picked to be rich in hits. The call rests on the fitted dose curve.

Screening CC#CC(=O)N1CCCC(C(=O)Nc2ccc(-c3cccc(OC)c3)cc2)C1 (centres undefined) returned nsP2pro primary inactive.
Screening COc1c(-c2ccc3cc(NS(C)(=O)=O)ccc3c2)cc(-n2ccc(=O)[nH]c2=O)cc1C(C)(C)C returned nsP2pro primary inactive.
Screening COc1cc(N2CCN(C(=S)Nc3cc(C)cc(C)n3)CC2)cc(C(F)(F)F)c1 returned nsP2pro primary inactive.
For Cn1c(=O)cc(N2CCC[C@@H](N)C2)n(Cc2ccccc2C#N)c1=O the results were nsP2pro primary inactive.
For O=C(NCc1ccnc2[nH]ccc12)c1cncc(Br)c1 the results were nsP2pro primary inactive.
O=c1c(O[C@@H]2OC([C@H](O)CO)[C@H](O)[C@H]2O)c(-c2ccc(O)c(O)c2)oc2cc(O)cc(O)c12 (some centres undefined) was read as nsP2pro primary inactive.
Cc1c(N)nc([C@H](CC(N)=O)NC[C@@H](N)C(N)=O)nc1C(=O)N[C@H](C(=O)N[C@@H](C)[C@H](O)[C@@H](C)C(=O)N[C@@H](C(=O)NCCc1nc(-c2nc(C(=O)NCCC[S+](C)C)cs2)cs1)[C@@H](C)O)C(O[C@H]1O[C@H](CO)[C@H](O)[C@@H](O)[C@H]1O[C@H]1O[C@H](CO)[C@@H](O)[C@H](OC(N)=O)[C@@H]1O)c1cnc[nH]1 (some centres undefined) was read as nsP2pro primary inactive.
`CC(=O)NCc1nnc2n1C(C(=O)NC1CCCCCC1)CC2` (centres undefined) gave nsP2pro primary inactive.
For Cc1ccc(Cl)cc1N1CCN(CCNC(=O)Nc2ccc(Cl)cc2)CC1 the results were nsP2pro primary inactive.
O=C(COc1ccccc1)N[C@H]1CO[C@H]2[C@@H]1OC[C@@H]2Nc1nccc(-c2cccs2)n1 was read as nsP2pro primary inactive.
Screening O=S(=O)(O)c1ccccc1 returned nsP2pro primary inactive.
For CS(=O)(=O)c1cccc(CNc2nc(Nc3ccc4c(c3)CCC(=O)N4)ncc2C(F)(F)F)c1 the results were nsP2pro primary inactive.
For O=C(O)Cc1ccc(O)c(O)c1 the results were nsP2pro primary inconclusive, nsP2 cell sec inactive, NSP2 full ctr inactive, Furin counter inactive, nsP2 NS23 pep inconclusive, Papain counter inactive, nsP2pro conf qHTS 8.96µM and HCV NS3 counter 8.19µM.
Cc1ccsc1CN1CCc2nc(Nc3ccccc3)ncc2C1 was read as nsP2pro primary inactive.
For CC(=O)Nc1sc2c(c1-c1ccc3c(c1)CCO3)CCNC2 the results were nsP2pro primary inactive.
`CCCC1=CC2=C(CO1)C(=O)C(C)(OC(=O)c1c(C)cc(OC)cc1O)C(O)C2` (centres undefined) gave nsP2pro primary inactive.
Cc1cc(C)nc(NC(=S)N2CCN(c3cccc([N+](=O)[O-])c3)CC2)c1 was read as nsP2pro primary inactive.
For O=C(O)[C@H]1OC(O)[C@H](O)[C@@H](O)[C@@H]1O (some centres undefined) the results were nsP2pro primary inactive.
COc1c(NS(=O)(=O)c2ccc(C)cc2)cccc1C(=O)Nc1nc(-c2ccccc2)cs1 was read as nsP2pro primary inactive.
COc1ccc([S+](=O)([O-])N2CCCN([S+](=O)([O-])c3ccc(OC)c(NC(C)=O)c3)CC2)cc1NC(C)=O was read as nsP2pro primary inactive.
`C[C@H](N)[C@H](O)c1ccc(O)c(O)c1` gave nsP2pro primary inconclusive, nsP2 cell sec inactive, NSP2 full ctr inconclusive, Furin counter inactive, nsP2 NS23 pep 9µM, Papain counter inactive, nsP2pro conf qHTS inconclusive and HCV NS3 counter 0.052µM.
Screening Nc1ccccc1OC1=NS(=O)(=O)c2ccccc21 returned nsP2pro primary 10µM, nsP2 cell sec inactive, NSP2 full ctr inconclusive, Furin counter inactive, nsP2 NS23 pep inactive, Papain counter inactive, nsP2pro conf qHTS inactive and HCV NS3 counter inactive.
Cc1cc(C)nc(NC(=S)N2CCN(c3nnc(C(F)(F)F)s3)CC2)c1 was read as nsP2pro primary inactive.
Screening O=C(COCC(=O)N1CCN(C(c2ccccc2)c2ccccc2)CC1)Nc1ccc(Cl)cc1C(=O)O returned nsP2pro primary inactive.
`O=C(O)c1cc(N=Nc2ccc(O)c(C(=O)O)c2)ccc1O` gave nsP2pro primary inactive.
For Cc1c(Cc2ccc3ccccc3n2)c2cc(F)ccc2n1CC(=O)O the results were nsP2pro primary inconclusive, nsP2 cell sec inactive, NSP2 full ctr inactive, Furin counter inactive, nsP2 NS23 pep inactive, Papain counter inactive, nsP2pro conf qHTS inconclusive and HCV NS3 counter inactive.
Screening C#CCOc1cc(C2=Nn3c(nnc3-c3cccc(OCC(C)=O)c3)SC2)ccc1OC returned nsP2pro primary inactive.
For Cc1cccc(S(=O)(=O)Nc2cnccc2C(=O)Nc2nc(-c3ccccc3)cs2)c1 the results were nsP2pro primary inactive.
`CCC(C)/C=C(C)/C=C/C1=CC2=C(Cl)C(=O)C(C)(OC(C)=O)C(=O)C2=CO1` (centres undefined) gave nsP2pro primary inconclusive, nsP2 cell sec inactive, NSP2 full ctr inconclusive, Furin counter inactive, nsP2 NS23 pep inconclusive, Papain counter inconclusive, nsP2pro conf qHTS inconclusive and HCV NS3 counter inactive.
`CCCNC(=O)N[C@@H]1CCC[C@@H](C(=O)NCCOC)CC(=O)N(C)C1` gave nsP2pro primary 4µM, nsP2 cell sec inactive, NSP2 full ctr 15µM, Furin counter inconclusive, nsP2 NS23 pep 24µM, Papain counter inactive, nsP2pro conf qHTS 4.1µM and HCV NS3 counter inconclusive.
`COc1cccc(NC(=S)N2CCN(c3cc(C(F)(F)F)cc(C(F)(F)F)c3)CC2)n1` gave nsP2pro primary inactive.
`CCN1CCN(c2ncc3c(n2)CCN(Cc2sccc2C)C3)CC1` gave nsP2pro primary inactive, nsP2 cell sec inconclusive, NSP2 full ctr 12µM, Furin counter inactive, nsP2 NS23 pep inconclusive, Papain counter inactive, nsP2pro conf qHTS inconclusive and HCV NS3 counter 6.5µM.
Screening COc1ccc(S(=O)(=O)N2C[C@@H]3C[C@H](C2)c2c(NC(=O)c4ccccc4)ccc(=O)n2C3)cc1 returned nsP2pro primary inactive.
Screening COc1ccc(OC)c(C(O)C(C)N)c1 (centres undefined) returned nsP2pro primary inactive.
For COc1cccc(O)c1CNc1ccc(S(=O)(=O)Nc2nccs2)cc1 the results were nsP2pro primary inactive.

From PubChem
